Experimental data from PubChem BioAssay AID488890 (Southern Research Specialized Biocontainment Screening …, 2010).
The whole screen tested about 320,000 compounds, of which about 1,300 (0.41%) were called active. Another 3% or so got no clear call; they are omitted. How the calls were made is not given here. The list is a sample of the results. Entries with a potency or affinity are not part of this list.

Assay: growth inhibition of non-replicating M. tuberculosis (AID 488890);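 further: plate controls were DMSO cells for no effect and high antibiotic wells for full effect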
Conditions: Mycobacterium tuberculosis non-replicating, at 25 µM, stronger effect = higher value
For Cc1ccc(N/C=C/C(=O)C(C)(C)C)c(O)c1, the inhibition was 6.34%.
In the case of NC(=O)c1ccccc1N/C=C/C(=O)c1ccco1, the inhibition is reported as -0.65%.
With CCOc1ccccc1N/C=C/C(=O)C(C)(C)C the inhibition was 0.25%.
In the case of Cc1ccc(N/C=C/C(=O)c2ccco2)c(O)c1, the inhibition is reported as 12.5%.
Compound C=C(C)COc1ccc(-c2[nH]ncc2Oc2ccc(OC)cc2)c(O)c1 has an inhibition of -5.21%.
COc1ccc(C(c2c(N)[nH]c(=S)[nH]c2=O)c2c(N)[nH]c(=S)[nH]c2=O)cc1 showed an inhibition of -18.4%.
With COc1ccc(-c2csc(-c3ccc(O)cc3)n2)cc1 the inhibition was 40%.
For COc1ccc(-c2nc(CCl)cs2)cc1, the inhibition was 7.52%.
O=C(CSc1c2c(nc3cc(Cl)ccc13)CCCC2)NCCCN1CCOCC1 showed an inhibition of 50%.
Compound Cc1[nH]c(=S)c(C#N)c2c1CCCC2 has an inhibition of 16.1%.
In the case of COc1ccc(CNc2nc3nc(C)c(Cl)c(=O)n3[nH]2)cc1, the inhibition is reported as 28.1%.
In the case of CC(OC(=O)c1cc(S(=O)(=O)N2CCOCC2)ccc1Br)C(=O)N1CCOCC1 (stereo unspecified), the inhibition is reported as 6.34%.
With CCC1Oc2ccccc2N(CC(=O)NCCCN2CCCCC2CC)C1=O (stereo unspecified) the inhibition was 1.4%.
Compound CCOC(=O)c1ccc(NC(=O)C(C)N2C(=O)c3ccccc3C2=O)cc1 (stereo unspecified) has an inhibition of -8.22%.
CC(=O)Nc1ccc(NC2=CC(=O)c3ccccc3C2=O)cc1 gave an inhibition of -2.89%.
Compound CCOC(=O)c1ccccc1NC1OC(=O)c2ccccc21 (stereo unspecified) has an inhibition of -8.12%.
NS(=O)(=O)c1ccc(NC2=CC(=O)C(=O)c3ccccc32)cc1 gave an inhibition of 36.2%.
Compound CCOC(=O)c1ccc(NC2c3ccccc3C(=O)N2c2ccccn2)cc1 (stereo unspecified) has an inhibition of -6.64%.
For O=C1C=C(Nc2ccccc2)C(=O)c2ccccc21, the inhibition was 56.9%.
In the case of CCOC(=O)c1c(C)[nH]c(C(=O)COC(=O)Cn2cc(C(F)(F)F)ccc2=O)c1C, the inhibition is reported as 2.63%.
Work on CCCc1nnc(NC(=O)CCC(=O)Nc2ccc(F)cc2)s1 yielded an inhibition of -5.14%.
CCN(C(=O)c1ccc(Cl)c(S(=O)(=O)Nc2c(C)n(C)n(-c3ccccc3)c2=O)c1)c1ccccc1 showed an inhibition of 5.47%.
Compound CCN(CC)C(=O)Cn1cc(C(=O)C(=O)N2CCCc3ccccc32)c2ccccc21 has an inhibition of 16.8%.
Cc1cc(/C=C2\NC(=O)NC2=O)c(C)n1-c1cccnc1 gave an inhibition of -6.79%.
Work on S=C(Nc1ccccc1)N1CCC(Cc2ccccc2)CC1 yielded an inhibition of 5.68%.
Work on O=C(N/N=C/c1cc(Br)ccc1O)c1cccc(N2CCCC2=O)c1 yielded an inhibition of 54.7%.
COc1ccc(O)c(/C=N/NC(=O)c2cccc(N3CCCC3=O)c2)c1 showed an inhibition of 5.55%.
Work on CCC1(CC)C(=O)N(C)C(=O)NC1=NC yielded an inhibition of -9.72%.
With O=C(N/N=C/c1ccccc1[N+](=O)[O-])c1cccs1 the inhibition was 55.4%.
O=C(N/N=C\c1cc2c(cc1[N+](=O)[O-])OCO2)c1cccs1 showed an inhibition of 16.5%.
Compound O=[N+]([O-])c1cccc(C=Nc2cccc3ccccc23)c1O has an inhibition of 55.1%.
Compound CN(C)/N=C/c1cc([N+](=O)[O-])ccc1O has an inhibition of -5.98%.
O=[N+]([O-])c1cccc(/C=N\N=C2c3ccccc3-c3ccccc32)c1O gave an inhibition of 22%.
Work on O=[N+]([O-])c1ccc(O)c(/C=N\N=C2c3ccccc3-c3ccccc32)c1 yielded an inhibition of 72.8%.
Compound c1ccc(CN2CCNCC2)nc1 has an inhibition of -22.1%.
In the case of CCOc1ncccc1C(=O)OCC(=O)N1CCN(S(=O)(=O)c2ccccc2)CC1, the inhibition is reported as -4.22%.
Work on CCOc1ccc(/C=N/OCC(=O)NCc2ccc3c(c2)OCO3)cc1OC yielded an inhibition of 13%.
Compound CCNC(=O)CSc1nnc(-c2cccs2)o1 has an inhibition of 61.4%.
Cc1ccc(S(=O)(=O)Nc2cccc3ncccc23)cc1 showed an inhibition of 15.3%.
Compound Cc1ccc(S(=O)(=O)Nc2ccnc3ccccc23)cc1 has an inhibition of -9.89%.
Work on O=C(NNC1OC(CO)C(O)C(O)C1O)c1cccnc1 (stereo unspecified) yielded an inhibition of -18.5%.
CCOC(=O)c1c(-n2cnnn2)sc2c1CCCC2 showed an inhibition of 0.53%.
CCCS(=O)(=O)c1nc(S(=O)(=O)c2ccc(Cl)cc2)c(N2CCC(O)CC2)s1 showed an inhibition of 9.91%.
With CC(C)OC(=O)Cn1cc(C#N)c2ccccc21 the inhibition was 17%.
With COC(=O)Cn1cc(C#N)c2ccccc21 the inhibition was 51.2%.
CCOC(=O)Cn1c(-c2ccccc2)cc(SC)c(C#N)c1=O showed an inhibition of 37.8%.
Compound CCn1c(-c2ccccc2)ccc(C#N)c1=O has an inhibition of -0.3%.
CCc1cccc2c(C#N)cn(CC(=O)NCCOC)c12 showed an inhibition of 2.34%.
Compound CCc1cccc2c(C#N)cn(CC(=O)N3CCOCC3)c12 has an inhibition of -9.31%.
Cc1cc(Cl)ccc1OCC(=O)Nc1cccnc1 gave an inhibition of 41%.
Compound C[C@]12C(=O)N(c3ccccc3)C(=O)N1[C@H]1c3ccccc3OC[C@@H]1[C@H]2c1ccccc1 has an inhibition of 79%.
In the case of Cn1c2ccccc2c2cc(/C=N/NC(=O)c3cc(O)cc(O)c3)ccc21, the inhibition is reported as -7.45%.
O=C(O)c1ccc(NS(=O)(=O)/C=C/c2ccccc2)cc1 gave an inhibition of -4.07%.
O=C(O)c1cccc(NS(=O)(=O)/C=C/c2ccccc2)c1 showed an inhibition of -0.77%.
Compound CC(=O)Nc1ccc(NC(=S)NC(=O)C2CCCC2)cc1 has an inhibition of 30.2%.
Compound O=C(Nc1ccc(F)cc1)C1CCCCC1 has an inhibition of 42.2%.
For OCC1(CCOc2ccccc2)CCN(Cc2ccc3c(c2)OCCO3)CC1, the inhibition was 14.7%.
For COC(=O)C(NC(C)=O)(Nc1nc2ccc(S(C)(=O)=O)cc2s1)C(F)(F)F (stereo unspecified), the inhibition was -2.55%.
COc1ccc(C(CCNCc2ccc(OC)c(OC)c2)c2ccc(F)cc2)cc1 (stereo unspecified) showed an inhibition of 76.8%.
COc1ccccc1C(CCNCc1ccccc1)c1ccc(OC(C)C)cc1 (stereo unspecified) showed an inhibition of 68.5%.
With O=C(O)c1cc2c(N3CCC(Cc4ccccc4)CC3)ncnc2s1 the inhibition was 11.8%.
In the case of c1ccc2c(Cn3ccnc3)cccc2c1, the inhibition is reported as -22.3%.
CC(C)C[C@H]1CN=C(Nc2ccccc2)N1CCC1CCCCC1 gave an inhibition of 25.8%.
For NC1=NC[C@@H](Cc2ccc(O)cc2)N1CCc1cccc2ccccc12, the inhibition was 64.2%.
Work on CN(C)C1=NC[C@H](Cc2ccccc2)N1CCCC1CCCC1 yielded an inhibition of 77%.
NC1=NC[C@H](Cc2ccccc2)N1CC1CCCCC1 showed an inhibition of 17%.
In the case of NC1=NC[C@H](Cc2ccc(O)cc2)N1CCc1cccc(F)c1, the inhibition is reported as 1.77%.
Work on CC(C)C[C@H]1CN=C(Nc2ccccc2)N1CCC1CCCC1 yielded an inhibition of 65.2%.
Compound CCC(=O)N1CCc2cc(S(=O)(=O)N3CCN(c4cc(C)ccc4C)CC3)ccc21 has an inhibition of -5.69%.
In the case of COc1ccc(-c2cn3nc(C)c(C)nc3n2)cc1OC, the inhibition is reported as -17%.
Cc1nnc(Sc2c(-c3ccccc3)c3ccc(Cl)cc3[nH]c2=O)s1 gave an inhibition of 31.4%.
With CS(=O)(=O)c1cccc(C(=O)Nc2nnc(C3=COCCO3)o2)c1 the inhibition was 22.2%.
Compound CN(C)c1ccc(C(=O)Nc2nnc(C3=COCCO3)o2)cc1 has an inhibition of -3.42%.
With O=C(Nc1nnc(C2=COCCO2)o1)c1ccc(S(=O)(=O)N2CCCC2)cc1 the inhibition was 6.48%.
Work on COc1cc(C(=O)Nc2nnc(C3=COCCO3)o2)cc(OC)c1OC yielded an inhibition of -6.31%.
In the case of CC(=O)Nc1nnc(C2=COCCO2)o1, the inhibition is reported as 3.17%.
For COc1ccc(C(=O)Nc2nnc(C3=COCCO3)o2)cc1OC, the inhibition was -10.9%.
With O=C(O)CN1C(=O)c2cccc3c(Br)ccc1c23 the inhibition was 2.53%.
With CCOC(=O)Cn1nnnc1CN(CCc1ccccc1)Cc1cc2cc(CC)ccc2[nH]c1=O the inhibition was -14.2%.
Work on COc1ccc(Nc2nc3cc(C)ccc3cc2C#N)c(OC)c1 yielded an inhibition of -16.1%.
Cc1cc(NC(=O)Cn2nnc3sc4c(c3c2=O)CCCC4)no1 showed an inhibition of 9.47%.
CCCn1c(C(C)NC(=O)c2ccccc2)n[nH]c1=S (stereo unspecified) gave an inhibition of 13.1%.
COc1cccc(-c2ccc(NC(=O)C3CCCN(Cc4nccn4C)C3)cc2)c1 (stereo unspecified) gave an inhibition of 58%.
O=C(Nc1cc(Cl)ccc1-n1cncn1)c1cc(F)c(F)c(F)c1F gave an inhibition of 14%.
COc1cc(/C=C2\SC(=O)N(CC(=O)Nc3ccc(C)cc3)C2=O)cc(Cl)c1OCC(=O)O showed an inhibition of 12.1%.
Compound O=C(NCC1CCN(C(=O)c2ccc([N+](=O)[O-])cc2)CC1)c1ccc([N+](=O)[O-])cc1 has an inhibition of 4.24%.
Compound O=C(CCNC(=O)c1ccc([N+](=O)[O-])cc1)NCc1cccs1 has an inhibition of -8.88%.
For O=C(NCCNC(=O)c1ccc(Br)o1)c1ccc(Br)o1, the inhibition was -3.49%.
For CCCCNC(=O)Cc1ccc(Br)cc1, the inhibition was 74%.
Compound O=C(NCCCCc1ccccc1)c1ccc(Br)o1 has an inhibition of 45.4%.
With Cc1ccc(CC(=O)NCCCc2ccccc2)cc1 the inhibition was 21.6%.
With O=C(NCc1cccs1)c1ccccc1 the inhibition was 64.8%.
Work on O=C(NCC1CCCCC1)c1cccc([N+](=O)[O-])c1 yielded an inhibition of 69.2%.
With C=CCC[C@@H](Cc1ccc(F)cc1)C(=O)OC[C@@H](Cc1c[nH]c2ccccc12)NC(=O)[C@H](CC=C)CC(=O)N[C@H](CO)Cc1ccccc1 the inhibition was -0.91%.
With CCCCOc1ccc(C(=O)OCC(=O)c2c(N)n(C)c(=O)n(C)c2=O)cc1 the inhibition was 27.4%.
O=C(NCCCn1ccnc1)c1cccc(Br)c1 showed an inhibition of -17.6%.
Compound COCC(=O)Nc1nc2n(n1)C(c1ccccc1Cl)CC(c1ccc(OC)cc1)N2 (stereo unspecified) has an inhibition of 24.1%.
For COC(=O)c1ccc(CS(=O)(=O)c2ccccc2C)o1, the inhibition was 2.59%.
In the case of CCCn1c(N)c(C(=O)CSc2nc3ccccc3c(=O)n2Cc2ccccc2)c(=O)[nH]c1=O, the inhibition is reported as 21%.
Compound COc1ccc(/C=N/NC(=O)c2ccn[nH]2)cc1Cn1cc([N+](=O)[O-])cn1 has an inhibition of -4.11%.
In the case of O=C(Nc1ccc(Cl)cn1)c1cc2c(s1)-c1ccccc1OC2, the inhibition is reported as 27.1%.
For O=C(CNC(=O)c1ccco1)NC1CCCCCC1, the inhibition was 5.43%.
With O=C(NCCNC1CCCCC1)c1ccco1 the inhibition was -9.39%.
O=C(O)c1ccc(CNC(=O)c2ccc(Br)o2)cc1 showed an inhibition of 21.4%.
Compound O=C(CNC(=O)c1ccc(Br)o1)NCc1ccc(F)cc1 has an inhibition of 23.3%.
Work on O=C(NCc1ccncc1)c1ccc(Br)o1 yielded an inhibition of 12.8%.
Work on O=C(NCc1ccccc1)c1ccc(Br)o1 yielded an inhibition of 77.6%.
C=CCn1c(O)c(C(CC)=Nc2cc(OC)ccc2OC)c(=O)[nH]c1=O gave an inhibition of 7.07%.
For CCNC(=S)NNC(=O)c1ccccc1OC(F)F, the inhibition was -5.06%.
COc1ccc(CC(C(=O)Nc2ccc(OC)cc2)c2nn[nH]n2)cc1 (stereo unspecified) gave an inhibition of 8.92%.
Compound Cc1cc(=O)oc2cc(NC(=S)NCc3cccnc3)ccc12 has an inhibition of -4.07%.
With CCCC(=O)c1cc2c(cc1NC(=O)c1ccccc1F)OCCO2 the inhibition was 4.71%.
Compound CC(=O)N1CCc2c(sc3c2c(=O)n(-c2ccccc2)c(=O)n3Cc2ccccc2Cl)C1 has an inhibition of -8.11%.
Compound O=C(NCCCn1ccnc1)Nc1ccc2c(c1)OCO2 has an inhibition of -2.69%.
With Cc1cc(C)c(NC(=O)C2=COCCO2)c(C)c1 the inhibition was -16.1%.
Cc1cc(C)c(-c2csc(NC(=O)C3=COCCO3)n2)c(C)c1 gave an inhibition of 34.2%.
